Experimental data from PubChem BioAssay (NCI).
The panel holds about 79,000 compounds, 15% with a hit somewhere; the sample as a whole holds those more often. Activity calls are given as the source filed them. No stated cut-off is given here; in the data, active means growth inhibition above about 70%; inactive means the rest.

Tests used:
[1] = NCI Yeast Anticancer Drug Screen. Data for the rad50 strain (AID 155);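 further: 0% = growth of vehicle-only cultures of the same strain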; conditions: S. cerevisiae rad50 strain growth inhibition, hits give high values
Method in brief: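 DNA repair mutant yeast, compound exposure, growth read-out; inhibition is taken relative to vehicle.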

[2] = NCI Yeast Anticancer Drug Screen. Data for the mec2-1 strain (AID 157); conditions: S. cerevisiae mec2-1 strain, hits give high values
Method in brief: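 Yeast mec2-1 mutant treated with compound. Readout: growth inhibition vs vehicle controls.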

[3] = NCI Yeast Anticancer Drug Screen. Data for the sgs1 mgt1 strain (AID 161);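 further: 0% = growth of cultures given vehicle only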; conditions: S. cerevisiae sgs1 mgt1 strain, hits give high values
Method in brief: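 Test agents were incubated with a DNA-repair-mutant yeast strain. Growth was then read and compared against vehicle-treated controls.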

[4] = NCI Yeast Anticancer Drug Screen. Data for the cln2 rad14 strain (AID 165);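 further: 0% = growth equal to vehicle treated cultures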; conditions: S. cerevisiae cln2 rad14 strain, hits give high values
Method in brief: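 cln2 rad14 yeast strain; compound exposure; growth inhibition read vs vehicle controls.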

[5] = NCI Yeast Anticancer Drug Screen. Data for the bub3 strain (AID 167); conditions: S. cerevisiae bub3 mutant strain, hits give high values
Method in brief: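 In this screen, a yeast mutant lacking normal mitotic checkpoint function is challenged with compound. Relative growth versus vehicle gives the inhibition value.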

[6] = NCI Yeast Anticancer Drug Screen. Data for the mlh1 rad18 strain (AID 175); conditions: S. cerevisiae mlh1 rad18 strain growth inhibition, hits give high values
Method in brief: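 Yeast w/ defined DNA-repair lesions; compound exposure; growth vs vehicle controls → % inhibition.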

[7] = at 5.0 µM (retest, dose inferred, filed as 0.5)
[8] = at 50.0 µM (retest, dose inferred, filed as 5.0)

Measured: growth inhibition

C=C(Cl)C(=NC(C)(C)C)Nc1ccccc1C
active: [2]; at 50.0 µM 74.9% | [3]; at 50.0 µM 81.4% | [5]; at 50.0 µM 83.8% | [6]; [8] 80%
inactive: [1]; [7] 27% | [1]; [8] 53% | [1]; at 50.0 µM 69.3% | [2]; [7] 20% | [2]; [8] 56% | [3]; [7] 25% | [3]; [8] 61% | [4]; [7] 29% | [4]; [8] 37% | [4]; at 50.0 µM 66% | [5]; [7] 22% | [5]; [8] 60% | [6]; [7] 30% | [6]; at 50.0 µM 40.1%

O=C1Nc2ccccc2/C1=C\c1ccccn1
active: [1]; [8] 76% | [3]; [8] 76% | [6]; [8] 86%
inactive: [1]; [7] 41% | [1]; at 50.0 µM 68.7% | [2]; [7] 22% | [2]; [8] 60% | [2]; at 50.0 µM 30.9% | [3]; [7] 34% | [3]; at 50.0 µM 48.7% | [4]; [7] 32% | [4]; [8] 38% | [4]; at 50.0 µM 9% | [5]; [7] 26% | [5]; [8] 68% | [5]; at 50.0 µM 56% | [6]; [7] 49% | [6]; at 50.0 µM 51%

[N-]=[N+]=Nc1ccc(SSCCC(=O)ON2C(=O)CCC2=O)cc1
inactive: [1]; [7] 24% | [2]; [7] 20% | [3]; [7] 40% | [4]; [7] 4% | [5]; [7] 2% | [6]; [7] 38%
active: [1]; [8] 97% | [1]; at 50.0 µM 98.6% | [2]; [8] 98% | [2]; at 50.0 µM 98.8% | [3]; [8] 98% | [3]; at 50.0 µM 98.3% | [4]; [8] 97% | [4]; at 50.0 µM 97.8% | [5]; [8] 97% | [5]; at 50.0 µM 98.7% | [6]; [8] 98% | [6]; at 50.0 µM 98.5%

CC#Cc1cc2c(cc1O)CC[C@@H]1[C@@H]2CC[C@]2(C)[C@@H](O)CC[C@@H]12
active: [1]; [8] 99% | [1]; at 50.0 µM 84.7% | [2]; [8] 100% | [2]; at 50.0 µM 90.3% | [3]; [8] 99% | [3]; at 50.0 µM 88.5% | [4]; [8] 99% | [4]; at 50.0 µM 72.4% | [5]; [8] 99% | [5]; at 50.0 µM 87.7% | [6]; [8] 99% | [6]; at 50.0 µM 93.3%
inactive: [1]; [7] 39% | [2]; [7] 22% | [3]; [7] 24% | [4]; [7] 20% | [5]; [7] 26% | [6]; [7] 29%

O=C1N[C@H]2[C@H](CS[C@H]2CCCCC(=O)N(CCP(c2ccccc2)c2ccccc2)CCP(c2ccccc2)c2ccccc2)N1
inactive: [1]; [7] 2% | [1]; [8] 41% | [1]; at 50.0 µM 59.4% | [2]; [7] 1% | [2]; [8] 27% | [2]; at 50.0 µM 16.4% | [3]; [7] 11% | [3]; [8] 47% | [3]; at 50.0 µM -5.85% | [4]; [7] 9% | [4]; [8] 23% | [4]; at 50.0 µM -18.8% | [5]; [7] 16% | [5]; [8] 34% | [5]; at 50.0 µM 7.8% | [6]; [7] -15% | [6]; [8] 8% | [6]; at 50.0 µM -26.7%

CC1=C(C(=O)Nc2ccccc2)C(c2cccc([N+](=O)[O-])c2)C(C(=O)Nc2ccccc2)=C(C)N1
inactive: [1]; [7] 4% | [1]; [8] 30% | [1]; at 50.0 µM -7.95% | [2]; [7] 1% | [2]; [8] 63% | [2]; at 50.0 µM 26.1% | [3]; [7] 4% | [3]; [8] 30% | [3]; at 50.0 µM 19.1% | [4]; [7] -2% | [4]; [8] 24% | [4]; at 50.0 µM 4.75% | [5]; [7] 6% | [5]; at 50.0 µM 35.4% | [6]; [7] -7% | [6]; [8] 24% | [6]; at 50.0 µM 18.9%
active: [5]; [8] 75%

CCCCCCCCCCCCCCCCCCn1[se]c2ccccc2c1=O
active: [3]; at 50.0 µM 83.8% | [5]; at 50.0 µM 76.5%
inactive: [1]; [7] 7% | [1]; [8] 7% | [1]; at 50.0 µM 69.3% | [2]; [7] 16% | [2]; [8] 16% | [2]; at 50.0 µM 45.4% | [3]; [7] 17% | [3]; [8] 17% | [4]; [7] 15% | [4]; [8] 15% | [4]; at 50.0 µM 59.1% | [5]; [7] 0% | [5]; [8] 0% | [6]; [7] -1% | [6]; [8] -1% | [6]; at 50.0 µM 33.5%

FC(F)(F)c1[nH]nc(-c2cc3ccccc3o2)c1N=NN1CCOCC1
active: [1]; [7] 99% | [1]; [8] 99% | [1]; at 50.0 µM 99.2% | [2]; [7] 100% | [2]; [8] 99% | [2]; at 50.0 µM 99.5% | [3]; [7] 100% | [3]; [8] 99% | [3]; at 50.0 µM 99.5% | [4]; [7] 99% | [4]; [8] 99% | [4]; at 50.0 µM 99.6% | [5]; [7] 100% | [5]; [8] 99% | [5]; at 50.0 µM 99.5% | [6]; [7] 100% | [6]; [8] 99% | [6]; at 50.0 µM 99.5%
